KB-3-1 tox = qHTS assay for MDR1-selective chemotherapeutics: Primary screen using the parental adenocarcinoma cell KB-3-1; Potency, µM (series often up to 46.1 µM), most hits filed as cytotoxic; KB-3-1 viability, CellTiter-Glo ATP luminescence, 72 h; actives 1.4% (n = 400,000); also: % is scaled to controls: 0 for no effect and ±100 for the full control effect; nearly all actives have a fitted effect of over 60% in size
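Screening of KB-3-1 cells (DMEM, 10% FBS, phenol-red free) ran from lowest to highest compound concentration; after 72 h at 37 °C viability was read luminescently and curves fitted.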
KB-V1 MDR tox = qHTS assay for MDR1-selective chemotherapeutics: Primary screen using the drug-selected MDR subline cells KB-V1. KB-V1 MDR cells viability, CellTiter-Glo, 72 h. Potency, µM (highest dose often 46.1 µM), usual class: cytotoxic. actives 3.4% (n = 400,000); also: % is scaled to controls: 0 for no effect and ±100 for the full control effect; nearly all actives have a fitted effect of over 60% in size
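Luminescent ATP read-out (CellTiter-Glo, 10 min) measures survival of drug-selected KB-V1 MDR cells after 72 h, 37 degrees C compound exposure. Medium: phenol-red-free DMEM, 10% FBS. Values from fitted concentration-response curves.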
HT1080 IDH1KD tx = qHTS for induction of synthetic lethality in tumor cells producing 2HG: qHTS for the HT-1080-IDH1KD cell line; HT-1080 IDH1 knockdown viability, ATP luminescence, 48 h; Potency, µM (top dose mostly 46.1 µM), inactives show at the highest dose activity, negative = toxicity, actives largely listed as cytotoxic; actives 2% (n = 360,000); AID 686971, 2013;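 also: 0% = DMSO wells and -100% = cell-free medium wells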
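After a 2 h attachment period, IDH1KD HT-1080 cells took pin-transferred compound for 48 h at 37 °C; ATP-based luminescence after 10 min room-temperature reagent incubation reported viability.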
HT1080-NT tox = qHTS for induction of synthetic lethality in tumor cells producing 2HG: qHTS for the HT-1080-NT fibrosarcoma cell line | HT-1080-NT fibrosarcoma viability, CellTiter-Glo ATP luminescence, 48 h | Potency, µM (titrated, usually from 46.1 µM), for the others: top-dose activity, negative = less viability, most hits filed as cytotoxic | actives 1.6% (n = 360,000);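 also: NT is the 2HG producing partner of a matched IDH1 knockdown line; 0% = DMSO-treated cells and -100% = media-only wells without cells; nearly all actives have a fitted effect of over 55% in size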
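Fibrosarcoma NT cells, 750 per well in 5% FBS RPMI, were exposed to compound for 48 hours. Viability: CellTiter-Glo luminescence.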
SW480 rerep = A quantitative high throughput screen for small molecules that induce DNA re-replication in SW480 colon adenocarcinoma cells; actives 1.8% (n = 340,000); Potency, µM (doses to about 46.1 µM), for inactives: at the top dose re-replication activation, most hits filed as activators; SW480 DNA re-replication, Hoechst DNA content imaging, 48 h; also: % of control where 0% means no effect; nearly all actives have a fitted effect of over 55% in size
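Compounds, transferred as 23 nL by pin tool, were incubated with cells for 48 hr; DNA content per nucleus was then quantified by Hoechst staining and fluorescence plate imaging.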
MCF10A rerep = A quantitative high throughput screen for small molecules that induce DNA re-replication in MCF 10a normal breast cells; MCF 10A DNA re-replication, Hoechst nuclear intensity, 48 h; Potency, µM (top dose mostly 46.1 µM), for inactives: at the top dose activity, positive = re-replication, usual class: activators; actives 2.9% (n = 350,000); AID 624296, 2012; also: % of control where 0% means no effect; nearly all actives have a fitted effect of over 50% in size
* marks the source's active call; other numbers are inactive results; ! = not active in a repeat. This is a sample that favours compounds with a hit; in the whole collection about 8% have one here. Calls follow the shape of the dose curve; as a rule, active = well fitted curve in the direction sought with a large enough effect; inconclusive = small, poorly fitted or top-dose-only effect, or another doubt; inactive = no such curve, though single readings can be large; an effect the other way counts as inactive or inconclusive. Potency is read from the fitted curve at half-maximal effect.

`COc1cccc(-c2nc(SCc3cc(=O)c4cc(Cl)ccc4[nH]3)n[nH]2)c1` gave KB-3-1 tox inactive and KB-V1 MDR tox inactive.
`CCc1ccc(CNC(=O)C2CCCN(c3nnc(C)c4c(C)n(-c5ccc(OC)cc5)nc34)C2)cc1` (stereo not drawn) gave KB-3-1 tox inactive and KB-V1 MDR tox inconclusive.
Screening COc1ccccc1/C=C/C(=O)NC(=S)NC(C)C returned KB-3-1 tox inconclusive, KB-V1 MDR tox inconclusive, HT1080 IDH1KD tx 14%, HT1080-NT tox 10%, SW480 rerep 16µM* and MCF10A rerep inconclusive.
For COc1ccc(-n2nc(C(=O)Nc3ccc4c(c3)OCO4)c3c4ccccc4n(C)c3c2=O)cc1 the results were KB-3-1 tox inactive, KB-V1 MDR tox inactive, HT1080 IDH1KD tx 11%, HT1080-NT tox 13%, SW480 rerep -2% and MCF10A rerep 2%.
`COc1ccc(-c2ccc3[nH]c4c(c3c2)CCN2C(=O)[C@@H]([C@H](C)O)[C@@H](N(C)C(=O)Nc3ccc(F)cc3)C[C@@H]42)cc1` gave KB-3-1 tox inactive, KB-V1 MDR tox 16µM*, HT1080 IDH1KD tx inconclusive and HT1080-NT tox inconclusive.
For CN1CCc2c(OCC(=O)N3N=C(c4cccs4)CC3c3ccc(F)cc3)cccc2C1=O (stereo not drawn) the results were KB-3-1 tox inconclusive, KB-V1 MDR tox inactive, HT1080 IDH1KD tx inconclusive, HT1080-NT tox 23µM*, SW480 rerep 22% and MCF10A rerep -8%.
Screening COc1ccccc1/C=C/C1(C(=O)NC2CCCC2)CC(=O)N1c1ccc(C)cc1 (stereo not drawn) returned KB-3-1 tox 21µM*, KB-V1 MDR tox 2.9µM*, HT1080 IDH1KD tx inconclusive, HT1080-NT tox inconclusive, SW480 rerep inconclusive and MCF10A rerep 18µM*.
Screening O=C(Cc1ccccc1)NNC(=O)Nc1ccc(Cl)c(Cl)c1 returned KB-3-1 tox inactive, KB-V1 MDR tox inactive, HT1080 IDH1KD tx 15µM*, HT1080-NT tox -15%, SW480 rerep -11% and MCF10A rerep inconclusive.
For COc1ccccc1CN(C)CC(=O)c1c(C)[nH]c2ccccc12 the results were KB-3-1 tox inactive and KB-V1 MDR tox inactive.
For Cc1ccccc1COC(=O)c1cc([N+](=O)[O-])ccc1N1CCOCC1 the results were KB-3-1 tox inconclusive, KB-V1 MDR tox inactive, HT1080 IDH1KD tx inconclusive, HT1080-NT tox inconclusive, SW480 rerep inconclusive and MCF10A rerep inconclusive.
For NC(=O)C1CCN(c2ncc(-c3cccc(N4CCOCC4)c3)s2)CC1 the results were KB-3-1 tox inactive and KB-V1 MDR tox inactive.
For O=C(Nc1ccc2c(c1)OCO2)C1Cc2c(-c3ccc(Cl)cc3)ccnc2O1 (stereo not drawn) the results were KB-3-1 tox inactive, KB-V1 MDR tox inactive, HT1080 IDH1KD tx inconclusive and HT1080-NT tox 23µM*.
CC(=O)NC(c1ccccc1)c1nc(-c2ccc(C)c(C)c2)cs1 (stereo not drawn) was read as KB-3-1 tox inactive, KB-V1 MDR tox inactive, HT1080 IDH1KD tx inconclusive and HT1080-NT tox inconclusive.
Screening Cn1nnnc1SCCNCc1cc(Br)ccc1OCc1ccccc1Cl returned KB-3-1 tox inconclusive and KB-V1 MDR tox inactive.
`O=C(N/N=C/C(Br)=C\c1ccccc1)c1cccs1` gave KB-3-1 tox inactive, KB-V1 MDR tox inactive, HT1080 IDH1KD tx 21µM*, HT1080-NT tox inconclusive, SW480 rerep inconclusive and MCF10A rerep 98%.
For O=C(Nc1ccc(Br)cn1)c1cccc(-c2cc3ccccc3oc2=O)c1 the results were KB-3-1 tox inconclusive, KB-V1 MDR tox inactive, HT1080 IDH1KD tx 23µM*, HT1080-NT tox inconclusive, SW480 rerep inconclusive and MCF10A rerep 18µM*.
Screening CCN(CC)c1ccc(NC(=O)c2cc(Cl)ccc2OC)cc1 returned KB-3-1 tox inactive, KB-V1 MDR tox inconclusive, HT1080 IDH1KD tx 21µM*, HT1080-NT tox inconclusive, SW480 rerep -2% and MCF10A rerep inconclusive.
`N#Cc1ccc(-c2csc(NNC(=O)c3ccccc3)n2)cc1` gave KB-3-1 tox inactive, KB-V1 MDR tox inactive, HT1080 IDH1KD tx 10µM*, HT1080-NT tox -4%, SW480 rerep inconclusive and MCF10A rerep -3%.
For COc1cccc2sc(N3CCN(C(=O)c4ccc([N+](=O)[O-])o4)CC3)nc12 the results were KB-3-1 tox inconclusive, KB-V1 MDR tox inconclusive, HT1080 IDH1KD tx -2%, HT1080-NT tox -25%, SW480 rerep inconclusive and MCF10A rerep 23µM*.
COc1ccc(NC(=O)CSC2=C(C#N)C(c3ccco3)C3=C(CCCC3=O)N2)c(OC)c1 (stereo not drawn) was read as KB-3-1 tox inactive, KB-V1 MDR tox inactive, HT1080 IDH1KD tx 11%, HT1080-NT tox 3%, SW480 rerep inconclusive and MCF10A rerep inconclusive.
`CCOC(=O)c1cnc2c(C(F)(F)F)cccc2c1Nc1cccc(C(=O)OC)c1` gave KB-3-1 tox inactive and KB-V1 MDR tox inactive.
Screening CCOc1cc(CNc2ccc(N3CCOCC3)cc2)cc(Br)c1OCC returned KB-3-1 tox inconclusive, KB-V1 MDR tox inconclusive, HT1080 IDH1KD tx inconclusive, HT1080-NT tox -18%, SW480 rerep inconclusive and MCF10A rerep inconclusive.
`CCCCCCCCNC(C)C(O)c1ccc(SC(C)C)cc1` (stereo not drawn) gave KB-3-1 tox inactive, KB-V1 MDR tox 16µM*, HT1080 IDH1KD tx inconclusive, HT1080-NT tox 23µM*, SW480 rerep inconclusive and MCF10A rerep 24µM*!.

Screening data: PubChem BioAssay, National Center for Advancing Translational Sciences (NCATS)
